# In PubChem BioAssay (EPA / NIEHS):
# “And” between values parts separate entries of the source, which are not always exact repeats. Equal entries are not always repeated. Results filed as inconclusive are left out. The source made the active and inactive calls. The calls were made as follows, unless noted: active = hit-call score of the fitted dose curve at least 0.9, where 1 is the maximum; inactive = score below 0.9.
# Legend:
# [1] = CCTE_Mundy_HCI_iCellGluta_NOG_NeuriteLength: CCTE's Neurite Outgrowth Assay in iCellGluta cells for Neurite Length, Mundy Lab (AID 2284318; active = hit-call score of the fitted dose curve at least 0.9, where 1 is the maximum)
# Method in brief: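 Automated high-content imaging of betaIII-tubulin (Alexa Fluor-488) and Hoechst-stained cells gave neurite length, normalized to the DMSO baseline.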
# TTR (gene 7276) = test: CCTE_GLTED_hTTR_0.5uM: CCTE's human Transthyretin (hTTR) Inhibition Assay, with 0.5uM TTR, Great Lakes Toxicology and Ecology Division (GLTED) Lab (AID 2284320)
# Method in brief: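 Cell-free displacement assay in which human TTR at 0.5 uM was incubated with test chemical for 2 h. Displacement of the ANSA probe was read by fluorescence at 380 nm excitation/475 nm emission. Loss of signal was fitted in the positive direction versus DMSO.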
# IYD (gene 389434) = test: CCTE_GLTED_hIYD: CCTE's human Iodotyrosine Deiodinase (xIYD) Inhibition Assay, Great Lakes Toxicology and Ecology Division (GLTED) Lab (AID 2284317; active = hit-call score of the fitted dose curve at least 0.9, where 1 is the maximum;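 also: cell-free human IYD enzyme made in baculovirus insect cells; iodide freed from monoiodotyrosine measured by cerium arsenite color change at 420 nm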)
# Method in brief: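 Human IYD expressed in a baculovirus-insect cell system was incubated 3 h with monoiodotyrosine and test chemical. Released iodide, separated on Dowex columns, was quantified by the Sandell-Kolthoff reaction at 420 nm; plates were normalized to MNT and DMSO/NaOH controls.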
# [2] = IUF_NPC2-5_cytotoxicity_72hr: Cytotoxicity Assessment at 72 hours in the Leibniz Research Institute for Environmental Medicine (IUF) Neural Progenitor Cell Migration and Differentiation Assay for Cytotoxicity (NPC2-5) (AID 2284306; active = hit-call score of the fitted dose curve at least 0.9, where 1 is the maximum;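 also: LDH release into supernatant measured by resorufin fluorescence marking membrane damage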)
# Method in brief: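 Membrane integrity loss was scored from fluorescence (RFU) of resorufin generated by LDH in culture supernatant, 72 h after dosing. Differentiating human progenitor spheres received seven serial compound concentrations alongside a solvent control.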
# [3] = IUF_NPC2-5_cytotoxicity_120hr: Cytotoxicity Assessment at 120 hours in the Leibniz Research Institute for Environmental Medicine (IUF) Neural Progenitor Cell Migration and Differentiation Assay (NPC2-5) (AID 2284307; active = hit-call score of the fitted dose curve at least 0.9, where 1 is the maximum;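 as to AC50: LDH released into supernatant as membrane damage marker via resorufin fluorescence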)
# Method in brief: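 Human fetal neural progenitor spheres (0.3 mm, GW 16-19 cortex) were plated on poly-D-lysine/laminin in N2 differentiation medium and exposed for 120 h, with half-medium refresh at day 3. LDH release into supernatant was read by resorufin fluorescence.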
# [4] = IUF_NPC2-5_cell_number_120hr: Cell Number Assessment at 120 hours in the Leibniz Research Institute for Environmental Medicine (IUF) Neural Progenitor Cell Migration and Differentiation Assay (NPC2-5) (AID 2284308);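 also: count of Hoechst-stained nuclei in migration zone around plated human neural progenitor spheres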
# Method in brief: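 Primary human fetal neural progenitor spheres (GW 16-19, 0.3 mm) plated on poly-D-lysine/laminin in N2 differentiation medium, exposed from day 0 for 120 h with half-medium refresh at day 3; Hoechst-positive nuclei counted in migration area versus DMSO control.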
# [5] = IUF_NPC2-5_viability_120hr: Viability Assessment at 120 hours in the Leibniz Research Institute for Environmental Medicine (IUF) Neural Progenitor Cell Migration and Differentiation Assay (NPC2-5) (AID 2284312)
# Method in brief: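 Alamar blue resorufin fluorescence read after 5 days of differentiation, with compound present from day 0 and replenished at day 3. Primary hNPC spheres on laminin-coated plates, 37C; seven concentrations plus solvent control, fitted against DMSO.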
# [6] = TAMU_PeakParms_SingleDonor1434_Asystole: Texas A&M University (TAMU) 1.5-hr Human Induced Pluripotent Stem Cell (iPSC)-derived Cardiomyocytes Calcium (Ca+2) Flux Assay for Cardiotoxicity: Asystole (quiescence of beating) (AID 2284328; active = hit-call score of the fitted dose curve at least 0.9, where 1 is the maximum)
# Method in brief: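 Average Ca2+-flux peak frequency (beats/s) was recorded in single-donor iPSC-derived cardiomyocytes after 90 min exposure (0.2–100 uM final, 0.5% DMSO). Asystole POD set as EC95 against DMSO, no preprocessing.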
# [7] = system: Brachyury (BRA) Protein Expression, Deisenroth Lab, TBXT (gene 6862); test: CCTE_Deisenroth_DEVTOX-GLR_legacy_Bra: (Legacy) CCTE's DevTox GLR-Endo Assay Evaluation of Brachyury (BRA) Protein Expression, Deisenroth Lab (AID 2284329)
# Method in brief: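 Human pluripotent RUES2-GLR line was exposed twice during 48 h differentiation to a 10-point series, 1 nM - 200 uM. Fraction of Bra-positive cells was scored by imaging against pluripotent baseline and fitted after 0.2% DMSO subtraction.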
# [8] = CCTE_Deisenroth_DEVTOX-GLR_legacy_CellCount: (Legacy) Viability Assessment in CCTE's DevTox GLR-Endo Assay, Deisenroth Lab (AID 2284331); details: actives raise or lower the signal
# Method in brief: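 RUES2-GLR human pluripotent cells were seeded 24 h, then differentiated 48 h with two compound doses at 24 h intervals (10-point, 1 nM - 200 uM). Fixed nuclei were imaged and counted; bidirectional fitting versus 0.2% DMSO.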
# [9] = IUF_NPC1_cytotoxicity_72hr: Cytotoxicity Assessment at 72 hours in the Leibniz Research Institute for Environmental Medicine (IUF) Neural Progenitor Cell Proliferation Assay (NPC1) (AID 2284332; active = hit-call score of the fitted dose curve at least 0.9, where 1 is the maximum;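 also: rising LDH signal means more cytotoxicity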)
# Method in brief: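 Single human fetal cortex neural progenitor spheres (GW 16-19, 0.25-0.35 mm) in EGF/FGF proliferation medium were exposed to compound for 72 h at 37C without renewal. Medium LDH release was read as resorufin fluorescence and fitted as gain-of-signal.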
# [10] = CCTE_Deisenroth_5AR_NBTE_donor: CCTE's 5alpha-reductase NanoBRET Target Engagement Assay […], Deisenroth Lab (AID 2284319); details: actives raise or lower the signal
# Method in brief: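 HEK293T cells were reverse transfected with an SRD5A2-NanoLuc vector for 20 h, exposed to test chemical (8 points, 10 nM - 29.9 uM) for 3 h, then testosterone tracer for 2 h more. Donor luminescence (460 nm) was read; bidirectional fit versus DMSO.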
# [11] = CCTE_Deisenroth_5AR_NBTE_acceptor: CCTE's 5alpha-reductase NanoBRET Target Engagement Assay - Autofluorescence Screen, Deisenroth Lab (AID 2284321); details: actives raise or lower the signal;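 also: compound fluorescence in the acceptor channel under 460 nm excitation flags autofluorescence artifacts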
# Method in brief: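 HEK293T cell-based NanoBRET assay read 5 h after dosing; this acceptor channel serves as an autofluorescence artifact screen. Chemicals at nominal 100 uM were scanned in three independent runs (n=3), excitation 460 nm. Fitting was bidirectional versus DMSO baseline.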
# SRD5A2 (gene 6716) = test: CCTE_Deisenroth_5AR_NBTE_ratio: CCTE's 5alpha-reductase NanoBRET Target Engagement Assay - Ratio, Deisenroth Lab (AID 2284322); details: actives raise or lower the signal
# Method in brief: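 Reverse-transfect HEK293T with pNLF1-C-SRD5A2, express 20 h. Pre-incubate cells with chemical 3 h (8-point series, 10 nM - 29.9 uM, duplicate). Add testosterone tracer, 2 h more. Add substrate/inhibitor, read donor and acceptor emission.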
smiles,measurement,setting,value
O=P(O)(O)CCC(F)(F)C(F)(F)C(F)(F)C(F)(F)C(F)(F)C(F)(F)F,outcome,[1],inactive
same,AC50,TTR (gene 7276),6.47 µM (active)
O=C(O)C(F)(F)OC(F)(F)C(F)(F)OC(F)(F)C(F)(F)OC(F)(F)C(F)(F)C(F)(F)C(F)(F)F,AC50,IYD (gene 389434),93.2 µM (active)
same,AC50,TTR (gene 7276),1.11 µM (active)
CC(=O)Nc1ccc(O)cc1,outcome,[2],inactive
same,outcome,[3],inactive
same,outcome,[4],inactive
same,outcome,[5],inactive
same,outcome,[6],inactive
same,outcome,[7],inactive
same,outcome,[8],inactive
same,outcome,[9],inactive
O=C(O)CCC(F)(F)C(F)(F)C(F)(F)C(F)(F)C(F)(F)C(F)(F)F,AC50,TTR (gene 7276),3.66 µM (active)
CC(C)c1c(C(=O)Nc2ccccc2)c(-c2ccccc2)c(-c2ccc(F)cc2)n1CC[C@@H](O)C[C@@H](O)CC(=O)O,AC50,[2],2.54 µM (active)
same,AC50,[3],1.75 µM (active)
same,outcome,[4],inactive
same,outcome,[5],inactive
same,AC50,[1],0.0462 µM (active)
same,outcome,[9],inactive
O=C(CC(=O)C(F)(F)C(F)(F)C(F)(F)F)c1cccs1,outcome,[1],inactive
same,AC50,TTR (gene 7276),0.193 µM (active)
COc1cc([N+](=O)[O-])ccc1N,outcome,[10],inactive
same,outcome,[11],inactive
same,AC50,SRD5A2 (gene 6716),50 µM (active)
NC(=NCCCCCCN=C(N)/N=C(\N)Nc1ccc(Cl)cc1)/N=C(\N)Nc1ccc(Cl)cc1,AC50,IYD (gene 389434),54.7 µM (active)
same,AC50,[11],50 µM (active)
same,AC50,SRD5A2 (gene 6716),81 µM (active)
CCCCc1oc2ccccc2c1C(=O)c1cc(I)c(OCCN(CC)CC)c(I)c1,outcome,[10],inactive
same,outcome,[11],inactive
same,outcome,SRD5A2 (gene 6716),inactive
same,AC50,[7],19.8 µM (active)
same,AC50,[8],18.2 µM (active)
CCc1ccccc1O,outcome,[10],inactive
same,outcome,[11],inactive
same,outcome,SRD5A2 (gene 6716),inactive
O=C(Nc1ccc(Cl)c(Cl)c1)c1cc(Cl)cc(Cl)c1O,AC50,IYD (gene 389434),77.4 µM (active)
Oc1c(Cl)cc(Cl)cc1Sc1cc(Cl)cc(Cl)c1O,AC50,IYD (gene 389434),56.9 µM (active) and 88.2 µM (active) and 100 µM (active)
CCCCCCc1ccc(N)cc1,outcome,[10],inactive
same,outcome,[11],inactive
same,AC50,SRD5A2 (gene 6716),50 µM (active)
